Sampled rows, rich in hits. Any-hit rate of the full collection: about 1.3%.
TRPV1 ag: HTS Assay for Compounds that Act as Agonists of the Vanilloid Receptor 1; activation, % at 8.33 µM; hit rate 0.19% among 320,000; AID 540275, 2011; TRPV1-expressing cells, Fluo-8 calcium influx, agonist mode; Transient receptor potential cation channel subfamily V member 1 (Homo sapiens), Q8NER1; in the data active means activation above about 80%; inconclusive means between about 30% and that limit
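TRPV1-expressing cells were cultured overnight at 35.5C and loaded with Fluo-8 calcium dye for 40 to 90 min at room temperature. After a 10 s baseline, compound was added and calcium influx was read kinetically for 3 min (ex 480/em 520 nm).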
TRPV1 potentiator: HTS Assay for Compounds that Act as Potentiators of the Vanilloid Receptor 1; TRPV1-expressing cells, Fluo-8 calcium influx, capsaicin EC20 potentiation; potentiation, % at 8.33 µM; hit rate 0.02% among 320,000; AID 540277, 2011; in the data active means potentiation above about 80%; inconclusive means between about 30% and that limit
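Cells expressing TRPV1 were dye-loaded with Fluo-8 and read kinetically: 10 s baseline, 3 min after compound (agonist portion), then 2 min after EC20 capsaicin (allosteric enhancer portion). Calcium-bound dye fluorescence at 480/520 nm.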
KCNH2 3.1 block: qHTS for Inhibitors of KCHN2 3.1: Mutant qHTS. AID 720553, 2013. hit rate 0.95% among 340,000. activity change, % (tested at about 1.8 µM). Potassium voltage-gated channel subfamily H member 2, brain isoform KCNH2 3.1 (human). U2OS KCNH2 3.1, thallium flux FluxOr; active compounds read low;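 active means maximum activity change below -70%; inconclusive means maximum activity change from -70% to -50%; inactive means maximum activity change above -50%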;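 further: thallium influx rate constant from kinetic fluorescence after stimulation buffer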
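U2OS cells transduced with KCNH2 3.1 mutant virus (1.77 x 10^8 /mL, 4 h), plated overnight at 37 C, loaded 45 min with FluxOr dye plus Red40 quencher. Thallium flux rate constant from kinetic reads after stimulation buffer, normalised to controls.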
hERG WT inh: qHTS for Inhibitors of KCHN2 3.1: Wildtype qHTS; Voltage-gated inwardly rectifying potassium channel KCNH2 (Homo sapiens), Q12809; U2OS, BacMam KCNH2, thallium flux FluxOr; active compounds read low; activity change, % at 1.84 µM; hit rate 0.37% among 340,000; AID 720551, 2013;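 active means maximum activity change below -70%; inconclusive means maximum activity change between -70% and -50%; inactive means maximum activity change above -50%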
Target sequence (Q12809 whole entry, looked up): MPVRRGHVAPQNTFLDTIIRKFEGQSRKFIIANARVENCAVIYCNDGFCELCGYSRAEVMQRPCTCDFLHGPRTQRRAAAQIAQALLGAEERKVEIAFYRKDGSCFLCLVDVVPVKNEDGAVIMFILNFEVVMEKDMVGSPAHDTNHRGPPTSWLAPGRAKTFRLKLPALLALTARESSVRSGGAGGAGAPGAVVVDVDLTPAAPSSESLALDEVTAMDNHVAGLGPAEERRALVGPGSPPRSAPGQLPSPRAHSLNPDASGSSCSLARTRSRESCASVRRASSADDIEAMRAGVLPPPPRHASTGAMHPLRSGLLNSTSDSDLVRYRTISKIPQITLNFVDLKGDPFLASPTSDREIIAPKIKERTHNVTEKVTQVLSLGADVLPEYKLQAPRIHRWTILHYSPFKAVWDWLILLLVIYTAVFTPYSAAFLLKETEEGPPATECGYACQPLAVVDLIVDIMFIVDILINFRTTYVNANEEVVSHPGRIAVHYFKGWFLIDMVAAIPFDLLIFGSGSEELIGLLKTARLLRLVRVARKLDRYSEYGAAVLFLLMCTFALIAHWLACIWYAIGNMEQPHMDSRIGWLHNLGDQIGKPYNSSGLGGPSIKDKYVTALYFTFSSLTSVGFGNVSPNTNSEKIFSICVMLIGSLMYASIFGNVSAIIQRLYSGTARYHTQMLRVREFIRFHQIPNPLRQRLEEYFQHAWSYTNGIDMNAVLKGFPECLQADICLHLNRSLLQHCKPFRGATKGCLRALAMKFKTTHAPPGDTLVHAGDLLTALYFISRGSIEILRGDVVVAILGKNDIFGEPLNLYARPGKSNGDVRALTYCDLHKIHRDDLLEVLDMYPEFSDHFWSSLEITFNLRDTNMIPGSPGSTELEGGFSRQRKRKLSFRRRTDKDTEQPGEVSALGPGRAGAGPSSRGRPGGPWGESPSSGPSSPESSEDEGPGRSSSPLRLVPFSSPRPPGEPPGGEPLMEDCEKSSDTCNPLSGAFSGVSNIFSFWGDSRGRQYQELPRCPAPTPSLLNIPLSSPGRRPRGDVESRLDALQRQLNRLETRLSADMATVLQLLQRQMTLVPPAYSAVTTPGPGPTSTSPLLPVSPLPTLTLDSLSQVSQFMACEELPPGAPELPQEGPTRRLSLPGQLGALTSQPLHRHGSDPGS
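U2OS cells transduced with wild-type KCNH2 virus are loaded with FluxOr dye for 45 min, and thallium flux is measured in kinetic reads before and after stimulation buffer. Rate constants are normalized to DMSO controls.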
Numbers stand for hits; i = inactive; ? = inconclusive; nt = not tested or not shown.

SMILES | TRPV1 ag | TRPV1 potentiator | KCNH2 3.1 block | hERG WT inh
Cc1c(Cl)cccc1NC(=O)c1cc(-c2ccccc2O)n[nH]1 | i | ? | -103.3 | i
Cc1cccn2cc(COc3ccc(-c4ccccc4)cc3)nc12 | i | i | -101 | i
O=C(NC1CCCCC1)c1ccc2ccccc2c1O | nt | nt | i | i
CC1CN(C(=O)CSc2nnc(-c3ccccc3)o2)CC(C)O1 (stereo unspecified) | i | i | i | i
Cc1ccc(S(=O)(=O)Nc2ccccc2CNc2ncc(Br)cc2Br)cc1 | i | ? | -94.2 | i
CN(C)C1=NC[C@H](Cc2ccccc2)N1CCCC1CCCC1 | i | ? | -101.8 | i
C=CCN1C(=O)c2ccccc2Sc2ccc(C(=O)NCCC)cc21 | i | i | i | i
NS(=O)(=O)c1ccc(CNC(=O)CNC(=O)c2ccc(F)cc2)cc1 | i | i | i | i
O=C(Nc1ccn(Cc2ccc(Cl)cc2)n1)c1ccccc1 | i | i | i | i
CCOC(=O)C1CCCN(C(=O)Cn2ncc3c([nH]c4ccccc43)c2=O)C1 (stereo unspecified) | i | i | i | i
O=C(Cc1ccccc1)Nc1nnc(-c2cccs2)s1 | i | i | i | i
Cn1cc(S(=O)(=O)N2CCCCC2)cc1C(=O)NCc1ccc(Cl)cc1 | i | i | nt | nt
CN(C)CCNC(=O)/C(=C/c1ccc(-c2cccc(Cl)c2)o1)NC(=O)c1ccccc1 | i | i | i | i
CCOc1ccc(N2C(=O)CC(N3CCN(c4ccc([N+](=O)[O-])cc4)CC3)C2=O)cc1 (stereo unspecified) | i | i | -90.9 | i
CNC(=O)C(C)NS(=O)(=O)c1ccc(F)cc1 (stereo unspecified) | i | i | i | -91
COc1ccc([C@@H]2Sc3cc(OC)ccc3N(CCN(C(C)C)C(C)C)C(=O)[C@H]2OC(C)=O)cc1 | i | i | -100 | -90
Cc1ccc(S(=O)(=O)N/N=C2/CC(c3ccccc3)Oc3ccccc32)cc1 (stereo unspecified) | i | i | -110 | i
CC(=O)c1cccc(NC(=O)C2CC(c3ccc(F)cc3)=NO2)c1 (stereo unspecified) | ? | i | i | i
O=C(Cc1ccc(F)cc1)Nc1nc(-c2ccc(F)cc2)cs1 | 104 | i | i | i
O=[N+]([O-])c1cc(C(F)(F)F)ccc1NC1CCN(Cc2ccccc2)C1 (stereo unspecified) | i | i | -91 | -80
CN1CCC(=C(c2ccccc2)c2ccc(Br)cc2)CC1 | nt | nt | -96.8 | i
O=C(Nc1ccc(Br)cc1)c1cccc(S(=O)(=O)Nc2ccccn2)c1 | i | i | nt | -191
Cc1cc(C)c2c(c1)C1C=CCC1C(C(=O)O)N2 (stereo unspecified) | i | i | nt | nt
CSc1ccc(S(=O)(=O)N2CCC(C(=O)N3CCc4ccccc4C3)CC2)cc1 | i | i | i | i
CCOC(=O)C1(Cc2cccc(Cl)c2)CCCN(C(=O)c2c(CC)noc2C)C1 (stereo unspecified) | ? | i | i | i
SMILES | TRPV1 ag | TRPV1 potentiator | KCNH2 3.1 block | hERG WT inh
O=C(Cn1cncn1)N/N=C/c1cc([N+](=O)[O-])ccc1O | i | i | i | -104.3
COc1ccc(C2C(C#N)=C(N)OC(C(C)(C)C)=C2C#N)cc1OC (stereo unspecified) | i | i | i | i
CCOCCCN(C)C1CCN(C(=O)c2oc3ccccc3c2NC(=O)c2cccc([N+](=O)[O-])c2)CC1 | i | i | -107.5 | -78.8
CCOCCCN(C)C1CCN(C(=O)c2oc3ccccc3c2NC(=O)COc2ccc(F)cc2)CC1 | i | i | -100.2 | i
Cc1n[nH]c2ccc([N+](=O)[O-])cc2c1=O | nt | nt | i | i
O=C(c1ccc([N+](=O)[O-])cc1)N1CCN(c2ncccn2)CC1 | nt | nt | i | i
O=C1CCC[C@@H]2[C@@H](Cc3ccccc3)[C@H](N3CCN(c4ccccc4)CC3)C[C@@H]3CCN1[C@@H]32 | nt | nt | i | i
N#Cc1c(SCC(=O)O)nc(-c2ccccc2)c2c1CCCC2 | i | i | i | i
Cc1c(C(=O)Nc2c(C)n(C)n(-c3ccccc3)c2=O)oc2ccc(Cl)cc12 | i | i | i | i
CN(C)S(=O)(=O)c1cccc(-c2nn(-c3ccccc3)cc2/C=C(\C#N)c2nc3ccccc3[nH]2)c1 | i | i | -75.6 | i
CCOC(=O)c1nnn(CC(=O)N2N=C(c3ccc(Cl)cc3)CC2c2ccc(OC)cc2)c1C(=O)OCC (stereo unspecified) | i | i | ? | -76
Cc1ccc(C(=O)N/C(=C\c2ccc(-c3ccc(Cl)cc3)o2)C(=O)NCCCN(C)C)cc1 | i | i | ? | -83
Cc1ccnc(N2CCC(C(=O)NCc3ccc4c(c3)OCO4)CC2)n1 | i | i | i | -195
Cc1ccc2ccc3c(c2n1)NS(=O)(=O)c1ccc(C(F)(F)F)cc1-3 | i | i | nt | nt
COc1ccccc1NC(=O)CSCc1ccc([N+](=O)[O-])cc1 | i | ? | -199 | -149
CCOC(=O)c1nnn(CC(=O)N2N=C(c3ccc(Cl)cc3)CC2c2ccccc2)c1C(=O)OCC (stereo unspecified) | i | i | -71 | i
CCN(CC)c1ccc(NC(=S)NC(=O)Cc2ccccc2)cc1 | ? | i | i | i
Cc1ccc(NC(=O)c2ccsc2)cc1NS(C)(=O)=O | i | i | i | i
Cc1cc(C)nc(/N=C(\N)Nc2ccc(OCc3ccccc3)cc2)n1 | i | i | -80 | i
Fc1ccc(Nc2nc(NCc3ccco3)c3ccccc3n2)cc1 | i | i | -92 | i
O=C(NCCSC1CCCCC1)c1ccccc1 | ? | i | nt | i
COCCNC(=O)c1cccc(OC2CCN(Cc3ccc(Cl)c(F)c3)CC2)c1 | i | i | i | i
CCCc1ncc(C(O)c2cccc(OC)c2OC)n1C (stereo unspecified) | i | i | i | i
Cc1cc(=O)n2c(C(=O)Nc3ccc(C)c(C)c3)c(C(=O)Nc3ccccc3)sc2n1 | i | i | i | i
O=C(Cc1ccccc1F)Nc1nc(-c2cccs2)cs1 | 81 | i | i | i
SMILES | TRPV1 ag | TRPV1 potentiator | KCNH2 3.1 block | hERG WT inh
Cc1cccc(NS(=O)(=O)c2ccc(C(=O)NCC3(N4CCCCC4)CCCCC3)cc2)c1C | i | i | -77.8 | i
CCCC(=O)Nc1c2c(nn1-c1ccccc1)CSC2 | i | i | -114 | i
CC(C)(C)c1cc(C(=O)Nc2ccc(F)cc2)n(Cc2ccc(F)cc2)n1 | 87.9 | i | i | i
Cc1ccccc1C(=O)N1CCN(c2ccc(NC(=O)c3ccc4c(c3)OCCO4)cc2)CC1 | i | i | nt | i
CCOCCCN(C)C1CCN(C(=O)c2oc3ccccc3c2NC(=O)Cc2ccc(F)cc2)CC1 | i | i | -82.9 | -107.5
Cc1nnc(NC(=O)C23CC4CC(CC(C4)C2)C3)s1 | i | i | i | i
COc1ccc(N2C(=O)c3ccc(C(=O)Nc4cc(OC)ccc4OC)cc3C2=O)cc1 | i | i | -96 | i
O=C(c1ccc2ncsc2c1)N1CCN(c2cccc(C(F)(F)F)c2)CC1 | i | i | i | i
Cc1ccc(-n2ncc3c(=O)n(CC(=O)NCc4ccco4)cnc32)cc1C | i | i | -85 | i
OC(CN1C2=NCCN2c2ccccc21)c1ccc(Br)cc1 (stereo unspecified) | i | i | -72.9 | i
CSc1nc(-c2cccs2)c(C#N)c(=O)[nH]1 | i | i | i | -133
O=C1CCN(CCc2ccccc2)CCN1[C@H](CSc1ccccc1)Cc1ccccc1 | i | i | -103 | -141
O=C(COC(=O)/C=C/c1ccc(OC(F)F)cc1)NCc1cccs1 | i | i | i | i
